Screening data: PubChem BioAssay, Sanford-Burnham Center for Chemical Genomics
CD11b adhes enh: enhancers of human CD11b/CD18 binding to fibrinogen | K562 CD11b/CD18 adhesion to fibrinogen, ATPlite luminescence | P05107+P11215 | activation, % at 10 µM | 93,000 tested, 0.07% active;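 active = 10 µM primary screen giving 50% or more activity, confirmed by 40% or more on retest at that dose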
CYP2C9 inhib: inhibitors of human CYP2C9 | P11712 | CYP2C9 Supersomes, luciferin-H conversion, luminescence | inhibition, % at 5 µM | 96,000 tested, 20% active | AID 777;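 active = blocking of liver enzyme CYP2C9 beyond about 50% at 5 µM, limit read from the data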
CYP2C9 activ: CYP2C9 (human) activation. P11712. recombinant CYP2C9, luciferin-H conversion, luminescence; hits give high values; factor 1 = untreated enzyme, 0 = blocked. activation factor at 5 µM. 96,000 tested, 1.4% active;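 active = activation factor of 2 or more for CYP2C9 at a 5 µM dose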;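 also: 0 = sulfaphenazole-blocked wells and 1 = vehicle-only wells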
CD11b adhes inh: blocks human CD11b/CD18 adhesion to fibrinogen; P05107+P11215; K562 CD11b/CD18 adhesion to fibrinogen, ATPlite luminescence; Mn2+ added to activate the integrin; inhibition, % at 10 µM; 93,000 tested, 0.54% active; AID 1497;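 active = primary inhibition of 50% or more at 10 µM, then 40% or more on retest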
CYP2C19 activ: increases human CYP2C19 enzyme activity; recombinant CYP2C19, luciferin-H EGE luminescence; hits give high values; 0 = fully inhibited enzyme, 1 = untreated enzyme; activation factor at 5 µM; 96,000 tested, under 10 active;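 active = activation factor of at least 2 at 5 µM in the primary screen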;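 also: 0 = wells with 2.5 mM tranylcypromine and 1 = vehicle-only wells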
CYP2C19 inhib: human CYP2C19 inhibition. 96,000 tested, 21% active. CYP2C19 Supersomes, luciferin-H EGE luminescence, 30 min. P33261. inhibition, % at 5 µM;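 active = CYP2C19 inhibition above a set limit at 5 µM in the primary screen, cut at about 50% in these data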;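 also: plate controls were negative control wells for no effect and 2.5 mM tranylcypromine positive control for full effect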
An asterisk follows results filed as active; / = no result shown. Only some compounds are listed: those with a hit (about 28% of all), similar ones and a draw of the others.

SMILES	CD11b adhes enh	CYP2C9 inhib	CYP2C9 activ	CD11b adhes inh	CYP2C19 activ	CYP2C19 inhib
O=C(CCc1ccc(S(=O)(=O)NCc2ccccc2)cc1)NCc1ccc2c(c1)OCO2	1	76*	0.2	-5	0.4	56*
c1ccc(-c2onc3c2CCCC3)cc1	-3	-3	1	-8	0.4	58*
COC(=O)CC(NC(=O)c1ccc(C)cc1)c1ccc2c(c1)OCO2 (configuration not stated)	-5	68*	0.3	-3	0.2	78*
O=C(CSc1nc(-c2ccccc2)c(-c2ccccc2)o1)Nc1nnc(-c2ccccc2)s1	5	38	0.6	-2	0.7	34
CCC(C)(C(=O)NC1CCCCC1)N(Cc1ccco1)C(=O)c1ccccn1 (configuration not stated)	1	-4	1	-4	1	2
N#CC1(Cc2ccccc2Cl)c2ccccc2C=CN1C(=O)c1ccccc1 (configuration not stated)	-4	84*	0.2	13	0.1	91*
CCOC(=O)C1=C(c2ccccc2)OC(N)=C(C#N)C1c1cccs1 (configuration not stated)	-1	12	0.9	8	0.9	6
Cc1nn(-c2nc3ccccc3[nH]2)c(N)c1-c1ccc(Cl)cc1	-5	15	0.9	-28	1	0
CCCCOCCCNC(=O)c1ccc(OC)cc1	-2	14	0.9	-32	0.4	58*
COc1ccccc1N1CCN(C(=O)CCCCn2c(=O)[nH]c3ccsc3c2=O)CC1	1	31	0.7	-14	0.5	48
CC(C)(C)c1cc(NC(=O)COC(=O)c2ccc3c(=O)n4c(nc3c2)CCC4)n(-c2ccccc2)n1	-2	82*	0.2	8	0.2	77*
CCCSc1nc(N)c2c3c(sc2n1)CN(C)CC3	0	26	0.7	-3	0.2	82*
CCOc1ccc(-c2nnn(CC(=O)c3ccc4c(c3)OCCO4)n2)cc1	0	-2	1	15	1.1	-5
O=C(CSc1ccc(Cl)cc1)Nc1ccccc1Oc1ccccc1	8	/	/	4	/	/
CC(CN1CCCCC1)OC(=O)C(C)(c1ccccc1)c1ccccc1 (configuration not stated)	-1	68*	0.3	2	0.5	54*
O=C(CCc1ccc(S(=O)(=O)NCCc2ccccc2)cc1)NCc1ccc2c(c1)OCO2	-4	83*	0.2	21	0.2	82*
COc1cccc(C(=O)c2c[nH]c(C(=O)NCc3cccs3)c2)c1	-4	19	0.8	-8	0.9	7
COc1ccc(CCNC(=O)CN(C2CCCCC2)S(C)(=O)=O)cc1	3	15	0.8	1	0.6	38
Clc1ccc(Oc2nnnn2-c2ccccc2)cc1	4	48	0.5	-14	0.3	73*
Cc1ccc(/C=N/Nc2nc3ccccc3[nH]2)s1	2	/	/	1	/	/
O=C(CSc1nnc(-c2cc3ccccc3cc2O)n1Cc1ccco1)c1ccc(F)cc1	-3	100*	0	19	0.1	94*
CC(CCc1ccccc1)NC(=O)C1CCN(C(=O)c2sccc2-n2cccc2)CC1 (configuration not stated)	0	78*	0.2	12	0.3	72*
O=C(NCC1CCCO1)C1CCC(=O)N1Cc1ccccc1Cl (configuration not stated)	4	-6	1.1	2	1.1	-5
O=C(CN(Cc1ccc(F)cc1)C(=O)c1ccco1)NCc1ccc(F)cc1	2	26	0.7	-48	0.2	83*
CCN(C1CCCCC1)S(=O)(=O)c1ccc(S(=O)(=O)NCCc2ccncc2)cc1	-2	100*	0	-8	0	96*
O=C(N/N=C/c1ccco1)C1COc2ccccc2O1 (configuration not stated)	1	/	/	2	/	/
O=S(=O)(c1ccccc1)N(C1=NCCS1)S(=O)(=O)c1ccccc1	-3	-17	1.2	8	0.8	20
CCOC(=O)C1CCCN(C(=O)COc2ccccc2O)C1 (configuration not stated)	-1	16	0.8	-8	0.7	35
COc1ccc(CNC(=O)c2ccc(NS(=O)(=O)c3c(C)noc3C)cc2)cc1	-3	58*	0.4	-11	1	-3
